Source: PubChem BioAssay
Sampled rows, rich in hits. Any-hit rate of the full collection: about 1.9%.
LNCaP diff act – promotes differentiation of LNCaP prostate cells; flow cytometry side scatter, 4 d; side scatter shift, % at 10 µM; actives 0.56% (n = 24,000); AID 795;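 active means side scatter shift above 30%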;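 further: androgen-responsive LNCaP prostate cancer cells in charcoal-stripped serum medium; percent of cells past a gate set so DMSO wells show 10% shift; higher shift means more granular cells and more differentiation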
Autofluor Jurkat – counter-screen for VLA-4 integrin: compound autofluorescence in Jurkat cells | flow cytometry; active compounds read high; 1 = vehicle-only cell background | fluorescence ratio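 (tested at 10 µM compound in the well)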 | actives 0.61% (n = 24,000);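 active means fluorescence ratio above 2.44, which is 1 plus 3 SD of all ratios; inconclusive means signal too bright to measure linearly, ratio around 10 or more; inactive means fluorescence ratio below 2.44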;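 further: green fluorescence of cells measured with 488 nm excitation and 530 nm emission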
FPR binder – human FPR ligand, with FPRL1 counter-screen | P21462 | FPR-expressing cells, fluorescent ligand binding, flow cytometry | inhibition, % (test concentration not listed) | actives 0.74% (n = 24,000);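 further: 0% = buffer wells and 100% = receptor blocker peptide wells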
VLA-4 antagonist – blocks LDV-FITC ligand binding to Mn2+-activated human VLA-4 integrin | inhibition, % at 10 µM (by protocol) | AID 529 | Jurkat cells, LDV-FITC binding with Mn2+, flow cytometry; 100% = Mn2+-driven binding gain fully reversed | actives 0.2% (n = 24,000);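 active means inhibition above 50%; inconclusive means compound itself fluorescent, judged against control cell fluorescence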;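 further: 0% = Mn2+ stimulated cells lacking compound and 100% = ligand binding without Mn2+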
Target sequence (P13612 whole entry, looked up): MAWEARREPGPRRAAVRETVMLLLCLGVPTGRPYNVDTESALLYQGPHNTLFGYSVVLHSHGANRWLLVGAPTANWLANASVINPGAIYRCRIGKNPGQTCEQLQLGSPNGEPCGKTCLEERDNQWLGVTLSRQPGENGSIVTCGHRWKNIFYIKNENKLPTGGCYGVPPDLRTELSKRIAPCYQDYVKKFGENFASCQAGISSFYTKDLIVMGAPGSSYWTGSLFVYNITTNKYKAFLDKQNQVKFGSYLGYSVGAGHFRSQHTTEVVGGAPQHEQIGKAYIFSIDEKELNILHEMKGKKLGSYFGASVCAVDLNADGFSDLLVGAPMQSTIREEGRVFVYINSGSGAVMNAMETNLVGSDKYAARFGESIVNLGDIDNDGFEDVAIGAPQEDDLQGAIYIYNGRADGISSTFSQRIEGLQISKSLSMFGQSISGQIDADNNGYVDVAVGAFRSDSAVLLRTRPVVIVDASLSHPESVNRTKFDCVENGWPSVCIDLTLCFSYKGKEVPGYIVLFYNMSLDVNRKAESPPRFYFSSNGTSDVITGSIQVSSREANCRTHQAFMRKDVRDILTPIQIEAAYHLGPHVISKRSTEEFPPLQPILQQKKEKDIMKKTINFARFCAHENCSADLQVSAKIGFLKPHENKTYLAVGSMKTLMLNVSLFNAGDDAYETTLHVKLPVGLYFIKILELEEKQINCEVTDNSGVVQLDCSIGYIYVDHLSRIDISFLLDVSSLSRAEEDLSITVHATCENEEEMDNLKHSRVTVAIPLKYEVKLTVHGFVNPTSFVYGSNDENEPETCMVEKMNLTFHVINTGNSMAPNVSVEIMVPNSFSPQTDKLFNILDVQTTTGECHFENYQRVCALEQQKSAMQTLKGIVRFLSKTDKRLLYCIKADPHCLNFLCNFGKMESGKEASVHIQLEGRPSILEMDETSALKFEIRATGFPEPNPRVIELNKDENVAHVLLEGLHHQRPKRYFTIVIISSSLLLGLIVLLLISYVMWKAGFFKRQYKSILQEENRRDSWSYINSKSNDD
VLA-4 allo ag – allosterically activates the human VLA-4 integrin; 24,000 tested, under 10 active; activation, % at 10 µM (by protocol); P13612; Jurkat cells, LDV-FITC binding, flow cytometry;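 active means fluorescent ligand binding to cells raised by more than 40% of the manganese-induced maximum; inconclusive means compound's own fluorescence above 85% of the ligand control signal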;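 further: 0% = ligand binding without compound and 100% = manganese-stimulated maximal binding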
FPRL1 ligand – human FPRL1 ligand, with FPR counter-screen; P25090; FPRL1-expressing cells, fluorescent ligand binding inhibition, flow cytometry; inhibition, % (test concentration not listed); actives 0.3% (n = 24,000); AID 441;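 further: 0% = buffer alone and 100% = receptor blocker peptide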
The depositor's hits bear a star; ? = inconclusive; . = not tested or not shown. Unless noted, no stated cut-off is given here; in the data, active means inhibition above about 30%; inconclusive means no clear call, values can overlap the other calls; inactive means below that.

SMILES	LNCaP diff act	Autofluor Jurkat	FPR binder	VLA-4 antagonist	VLA-4 allo ag	FPRL1 ligand
O=C(CSc1ccccc1C(=O)NCCCN1CCCC1=O)NCc1ccco1	4	1	12	2	0	0
COc1ccc(-c2nc(CSCC(=O)N3CCN(C(=O)c4ccco4)CC3)c(C)o2)cc1OC	3	1.1	-4	0	-6	7
COc1ccc(-c2coc3c(CN4CCCCC4)c(O)c(CN4CCCCC4)c(O)c3c2=O)cc1	36*	1.1	-6	37	-4	-2
C=CCOC(=O)C(C#N)c1nc2ccccc2nc1N1CCN(Cc2ccccc2)CC1 (stereo unspecified)	5	2.8*	-1	?	?	-6
CCN(CCNC(=O)c1cc(C)nn1-c1ccccc1)c1ccccc1	5	1.1	-4	16	-8	0
Cc1cccc(-c2nsc(SCC(=O)Nc3nccs3)n2)c1	34*	1.1	-2	13	-5	-11
CCN1CCCC1CNC(=O)c1cc(NC(C)=O)c(N(C)C)cc1OC (stereo unspecified)	20	0.91	3	12	-1	-30
Cc1ccc(CCNC(=O)c2coc3nc4ccccc4nc23)cc1	7	4.2*	-3	?	?	-7
COCc1nnc(NS(=O)(=O)c2ccc(Br)cc2)s1	6	1.1	0	-14	2	-3
CCCOc1ccc(N)cc1N	16	7.9*	-4	?	?	-16
CSCCC(C(=O)Nc1ccc2c(c1)OCO2)N1C(=O)c2ccccc2C1=O (stereo unspecified)	9	1	1	-10	2	-4
CCCC(C)C1C(C#N)=C(N)Oc2cc(C)oc(=O)c21 (stereo unspecified)	12	1.1	12	-10	-4	-5
Cc1cccc(-c2nsc(SCC(=O)N3CCCC3)n2)c1	24	1.1	-2	15	-9	-4
CCOc1ccc(C2C(C(=O)c3ccco3)=C(O)C(=O)N2CCCn2ccnc2)cc1 (stereo unspecified)	.	.	70*	.	.	1
COc1ccccc1-c1nnc(Nc2nc3c(OC)cccc3s2)o1	18	1.1	-4	12	2	4
CC(=O)Nc1nc(C)c(-c2csc(Nc3ccc(O)cc3)n2)s1	19	1.2	-6	28	-28	-7
CC(C)(C)OC(=O)N1CCC(C(=O)N2CCCCCC2)CC1	31*	1.1	-9	-2	2	-7
O=C(C1CC1)N1CCN=C1SCc1ccccc1Cl	3	0.96	2	1	2	-6
COc1cccc2sc(Nc3nnc(-c4ccccc4Cl)o3)nc12	.	1	.	73*	7	.
c1cncc(-c2nc3ccccc3o2)c1	28	9.8*	?	?	?	?
CC1CCCN(CCCNC(=O)c2coc3nc4ccccc4nc23)C1 (stereo unspecified)	7	4.7*	-4	?	?	-11
CC(C)c1cc(C(=O)Nc2cc(Cl)ccc2O)no1	6	3.8*	-19	?	?	-12
CC(C)c1cc(C(=O)Nc2cccc(Cl)c2)no1	8	1.1	-1	7	0	3
CCOC(=O)c1c(C)oc2c1c(C=NCc1ccccn1)c(O)c1ccccc12	5	2.9*	-4	?	?	-39
O=C(NC1CCCC1)C1CC1c1ccccc1 (stereo unspecified)	5	1.1	26	-4	-4	46*
SMILES	LNCaP diff act	Autofluor Jurkat	FPR binder	VLA-4 antagonist	VLA-4 allo ag	FPRL1 ligand
CCOC(=O)Cn1c(=O)oc2cc(S(=O)(=O)Nc3ccc(F)cc3)ccc21	6	1.6	-13	?	?	-5
COCCOC(=O)c1cc(C(=O)c2cc(F)ccc2O)coc1=N	13	4.1*	-6	?	?	-8
CCN(CC)S(=O)(=O)c1ccc(Nc2nc3ccccc3n3nnnc23)cc1	6	3.2*	-11	?	?	-2
CN1CCc2c(sc3c2C(=O)NC(c2cccc(OC(=O)c4cccs4)c2)N3)C1 (stereo unspecified)	7	3.2*	2	?	?	0
CC(C)OC(=O)c1cc(=O)[nH]c2ccccc12	9	1	4	4	2	-1
CCOC(=O)N1CCC(NC(=O)C2CCCN(Cc3nc(-c4cccc(Cl)c4)oc3C)C2)CC1 (stereo unspecified)	4	0.92	0	?	?	0
COC(=O)C1Cc2c([nH]c3ccccc23)CN1 (stereo unspecified)	9	4.1*	-8	?	?	-7
O=C(NCC(c1cccnc1)N1CCN(c2ccccc2F)CC1)c1cccc(Cl)c1 (stereo unspecified)	1	1.1	-2	15	-11	-2
CCN1C=C(Cc2cccs2)C2=C(C1)C(c1cccs1)C(C#N)=C(N)O2 (stereo unspecified)	.	3.1*	6	?	?	-7
CCCc1cc(=O)[nH]c(/N=C(\N)Nc2ccccc2)n1	21	1.1	-7	-16	-14	-3
O=C1CC(C2CCCO2)C(=O)N1Cc1ccccc1 (stereo unspecified)	1	1	-3	-8	1	0
CCN(CC)c1ccc2c(c1)CCCN2	14	4.5*	-9	?	?	-23
COCCN1C(=O)C(O)=C(C(=O)c2cccs2)C1c1ccccc1 (stereo unspecified)	.	.	60*	.	.	-5
CCCOc1ccccc1NC(=O)c1ccc(N)cc1	6	0.96	3	5	-2	-2
Cc1onc(-c2ccccc2)c1C(=O)Nc1cccc(C#N)c1	3	1	-4	7	7	2
CCOc1ccc(C2C(C(=O)c3cccs3)=C(O)C(=O)N2CCCn2ccnc2)cc1 (stereo unspecified)	.	.	30*	.	.	8
CCOC(=O)c1c(C)c(C(=O)Nc2cc(F)ccc2F)c(C)n1C	12	1.3	4	?	?	3
C=CCOc1ccccc1/C=c1\sc2nc(=O)c(C)nn2c1=O	6	1.1	13	-24	10	21
CCOc1cc(C(=O)NCc2nnc(SCC(=O)OC)n2C)cc(OCC)c1OCC	2	1	9	0	0	75*
N#CC1(c2ccccc2)CCC(=NO)CC1 (stereo unspecified)	9	1	1	0	-2	-3
